# An excerpt weighted towards active compounds, which were near 0.38% of everything screened.
# Rab7 wt modul = dog Rab7 wildtype GTP binding, inhibitors and activators; GTP binding activity (percent of control), % at 10 µM; GST-Rab7 beads, fluorescent GTP binding, flow cytometry; actives lie on both sides; untreated = 100%, excess cold GTP = 0%; actives 0.055% (n = 190,000);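 active means fluorescent GTP binding to Rab7 beads changed by at least 20 points from the 100% baseline, either direction, mostly lower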;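 further: median green fluorescence of bound Bodipy-FL-GTP per Rab7 bead population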
# Rac1 wt modul = alters GTP binding to wildtype human Rac1 | AID 757 | P63000 | GTP binding activity (% of control), % at 10 µM | GST-Rac1 beads, fluorescent GTP binding, flow cytometry; actives lie on both sides; 0 = cold GTP competed, 100 = untreated | actives 0.27% (n = 190,000);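 active means GTP binding activity at least 20 points away from the 100% control level, either lower or higher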
# Cdc42 wt = human Cdc42 wildtype GTP binding change, either direction; GST-Cdc42 beads, Bodipy-GTP binding, flow cytometry; actives lie on both sides; percent activity (GTP binding), % at 10 µM; AID 761; P60953; actives 0.2% (n = 190,000);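 active means percent activity GTP binding at least 20 points away from the 100% baseline, either down as inhibitor or up as activator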;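 further: median bead fluorescence of bound Bodipy-FL-GTP at 100 nM; 0% = excess unlabeled GTP control and 100% = no compound control; below 100% means less GTP binding so inhibitor and above means activator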
# Target sequence (P60953 whole entry, looked up): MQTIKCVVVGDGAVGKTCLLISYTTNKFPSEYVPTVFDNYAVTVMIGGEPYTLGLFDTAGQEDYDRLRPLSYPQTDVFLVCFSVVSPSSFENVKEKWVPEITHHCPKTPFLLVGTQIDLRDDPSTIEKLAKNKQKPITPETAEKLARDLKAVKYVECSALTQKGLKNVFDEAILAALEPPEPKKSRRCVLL
# HRas wt GTP = human HRas wildtype GTP binding, change in either direction; P01112; GST-Ras wt beads, Bodipy-FL-GTP binding, flow cytometry; actives lie on both sides; GTP binding activity, % at 10 µM; actives 0.14% (n = 190,000); AID 759;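 active means GTP binding activity at least 20% away from the 100% baseline, either lowered as inhibitor or raised as activator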;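 further: 0% = unlabeled GTP competition control and 100% = no-compound control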
# Target sequence (P01112 whole entry, looked up): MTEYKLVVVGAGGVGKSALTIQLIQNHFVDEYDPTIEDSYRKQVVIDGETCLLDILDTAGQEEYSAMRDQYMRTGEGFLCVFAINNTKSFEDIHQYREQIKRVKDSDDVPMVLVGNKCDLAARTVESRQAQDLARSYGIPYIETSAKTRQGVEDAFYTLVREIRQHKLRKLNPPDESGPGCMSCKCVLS
# Rac1 mut GTP = modulators of GTP binding to human Rac1 activated mutant; P63000; GST-Rac1 activated beads, fluorescent GTP binding, flow cytometry; actives lie on both sides; 100% means binding = to untreated wells; actives 0.11% (n = 190,000); percent activity (GTP binding), % at 10 µM;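 active means GTP binding at least 20 percentage points away from the 100% baseline, in either direction, so actives lie on both sides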
# Rab2A wt mod = changes GTP binding to wildtype dog Rab2A, up or down; P61105; GST-Rab2 wt beads, Bodipy-GTP binding, flow cytometry; GTP binding activity, % at 10 µM; actives 0.19% (n = 190,000);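 active means GTP binding activity at least 20 points away from 100%, either lowered or raised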;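 further: 0% = beads with excess unlabeled GTP and 100% = no-compound control corrected for plate trend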
# Active calls of the source: *; ? = inconclusive; . = not tested or not shown; [ ] = remark or other dose.
SMILES,Rab7 wt modul,Rac1 wt modul,Cdc42 wt,HRas wt GTP,Rac1 mut GTP,Rab2A wt mod
COc1ccc(C(=O)N[C@H](C(=O)OCc2cc(=O)oc3cc(C)ccc23)C(C)C)cc1,20.0*,33.0*,33.0*,37.0*,33.0*,31.0*
CN(/N=C/c1ccc(Br)o1)C1=NS(=O)(=O)c2ccccc21,91.0,77.0*,83.0,86.0,89.0,82.0
Nc1c([N+](=O)[O-])cc(-c2cnc[nH]2)cc1[N+](=O)[O-],94.0,84.0,77.0*,78.0*,88.0,77.0*
Cc1ccc2nc(Cl)c(/C=N/Nc3nc(C)cc(C)n3)c(=O)n2c1,96.0,99.0,100.0,95.0,95.0,95.0
Cc1cc2nc3c(=O)n(C4CCCCC4)c(=O)[nH]c3nc2cc1N,93.0,74.0*,79.0*,76.0*,87.0,73.0*
CCOc1ccc2nc(NC(=O)CSc3nc(-c4ccccc4)c(C#N)c(=O)[nH]3)sc2c1,95.0,82.0,82.0,85.0,78.0*,87.0
O=C(CN1CCCCC1)N1CCCc2ccccc21,100.0,106.0,104.0,103.0,101.0,102.0
COc1ccc(-n2cccc2/C=C2/NC(=O)N(c3cccc(Cl)c3)C2=O)cc1,104.0,102.0,101.0,100.0,100.0,100.0
Nc1c(C(=O)C2CC2)sc2nc(-c3cccs3)cc(C(F)(F)F)c12,116.0,120.0*[activator],109.0,110.0,103.0,117.0
C/C=C/c1ccccc1OCc1ccc(C(=O)O)o1,134.0*[activator],194.0*[activator],161.0*[activator],145.0*[activator],146.0*[activator],149.0*[activator]
O=C1OCC2=C1C(c1ccc(F)cc1)CC(=O)N2c1ccccc1 (stereo not given),98.0,98.0,97.0,98.0,98.0,97.0
COC(=O)c1ccc(COc2ccc(/C=C(\C#N)c3nc4ccccc4[nH]3)cc2OC)o1,99.0,102.0,101.0,99.0,98.0,101.0
O=C1/C(=C\c2ccc(-c3ccccc3Cl)o2)SC(=S)N1CC1CCCO1 (stereo not given),68.0*,59.0*,63.0*,55.0*,59.0*,62.0*
COc1cccc(/C=N/n2c(N)c(S(=O)(=O)c3cccs3)c3nc4ccccc4nc32)c1OC,91.0,88.0,81.0,84.0,89.0,85.0
CCOC(=O)c1cc(C(=O)OCC)c2ccccn2c1=O,76.0*,87.0,95.0,79.0*,88.0,88.0
Nc1nc(CN2CCN(c3ccccc3F)CC2)nc(N2CCCc3ccccc32)n1,88.0,87.0,79.0*,87.0,80.0,83.0
NC(=O)c1c(NC(=O)c2ccncc2)sc2c1CCCC2,94.0,87.0,85.0,88.0,92.0,86.0
O=C(CNC1CCCCCC1)Nc1ccccc1N1CCOCC1,104.0,102.0,96.0,100.0,98.0,97.0
COc1ccc(C(NC(=O)C2CCCCC2)c2c(O)ccc3ccccc23)cc1 (stereo not given),100.0,102.0,96.0,98.0,96.0,97.0
O=S1(=O)N=C(N=Nc2c(O)[nH]c3ccccc23)c2ccccc21,96.0,77.0*,80.0,87.0,87.0,82.0
Cc1ccccc1Nc1n[nH]c(C)c1[N+](=O)[O-],98.0,99.0,98.0,97.0,100.0,99.0
Cc1ccccc1NC(=O)c1cc2c(C)nc3ccccc3c2o1,92.0,84.0,88.0,90.0,90.0,88.0
COc1cc2[nH]c(=O)n(C3CCCCC3)c(=O)c2cc1OC,102.0,106.0,103.0,102.0,98.0,101.0
O=C(O)c1cc(-c2ccc(/C=C3\NC(=O)N(c4ccc(Cl)cc4)C3=O)o2)ccc1Cl,94.0,74.0*,74.0*,81.0,77.0*,80.0
Cc1ccc(NC(=O)Cn2ccc([N+](=O)[O-])n2)cc1C,104.0,101.0,99.0,99.0,97.0,99.0
SMILES,Rab7 wt modul,Rac1 wt modul,Cdc42 wt,HRas wt GTP,Rac1 mut GTP,Rab2A wt mod
COc1cc2ccccc2cc1C(=O)NC(=S)Nc1cccc(C(=O)O)c1,85.0,81.0,75.0*,76.0*,80.0,75.0*
C#CCOCCOCCOCCNc1nc(N2CCN(C(=O)C([C@@H](C)CC)n3cc(C(N)Cc4ccc(O)cc4)nn3)CC2)nc(N2CCN(C(=O)[C@H](CCC(=O)O)n3cc(C(N)CO)nn3)CC2)n1 (stereo not given in full),99.0,101.0,98.0,98.0,98.0,97.0
N#C/C(=C/c1ccc(O)c([N+](=O)[O-])c1)C(=O)Nc1ccccc1,102.0,77.0*,79.0*,86.0,87.0,84.0
CCC(C(=O)NC1CCCC1)N(C(=O)Cn1nnc(-c2ccc(C)o2)n1)c1cnc2ccccc2c1 (stereo not given),101.0,125.0*[activator],107.0,104.0,106.0,105.0
Cc1cc2oc(=O)cc(CN3CCN(S(=O)(=O)c4cccs4)CC3)c2cc1C,100.0,106.0,103.0,103.0,103.0,102.0
O=C(COC(=O)c1ccc2c(c1)C(=O)N(c1cccc3ncccc13)C2=O)c1ccc(Cl)cc1,90.0,82.0,89.0,90.0,86.0,83.0
N=c1oc2ccc3ccccc3c2cc1-c1nc(-c2ccccc2)cs1,92.0,79.0*,83.0,82.0,82.0,79.0*
C(=N\Nc1nn2cnnc2c2ccccc12)/c1ccco1,87.0,88.0,77.0*,75.0*,89.0,72.0*
CCOC(=O)C1=C(C)NC(C)=C(C(=O)OCC)C1C(=O)OCC(=O)N(C)C1CCS(=O)(=O)C1 (stereo not given),102.0,93.0,94.0,95.0,94.0,97.0
CCN1/C(=C/C=C/C=C/c2sc3ccccc3[n+]2CC)Sc2ccccc21,.,89.0,63.0*,51.0*,?,57.0*
O=C(COC(=O)c1cc(Br)ccc1Cl)NC1CCCC1,107.0,91.0,99.0,97.0,96.0,100.0
Cn1c(=O)c2cc(S(=O)(=O)NCCC(=O)NCc3ccccc3Cl)ccc2n(C)c1=O,91.0,89.0,68.0*,68.0*,85.0,64.0*
Cc1ccccc1NC(=O)CSc1ccsc1[N+](=O)[O-],98.0,102.0,98.0,99.0,97.0,96.0
O=C(/C=C/c1ccccc1)NC(NC(=S)Nc1cccc(O)c1)C(Cl)(Cl)Cl (stereo not given),98.0,100.0,101.0,98.0,96.0,95.0
CCOc1ccc(S(=O)(=O)NC(C)C)cc1C(N)=O,104.0,98.0,97.0,99.0,96.0,99.0
O=C(O)CC/C(=C\c1ccc(N2CCOCC2)c([N+](=O)[O-])c1)c1nc2ccccc2s1,80.0,82.0,71.0*,77.0*,72.0*,74.0*

# Source: PubChem BioAssay
